Common to all, as to assay: DAPPL (digital affinity profiling via proximity ligation, sequencing); 10 mM Tris-HCl pH 7.5, 50 mM NaCl, 1 mM DTT, 4% glycerol, room temperature, 30 min; GST-TFs on glutathione beads, 16-mer random dsDNA library, 0.1% formaldehyde crosslink after washing; high values mean tight binding
Assay [1] deals with T1, FEV (Homo sapiens, UniProt Q99581 1-238).
T1 sequence: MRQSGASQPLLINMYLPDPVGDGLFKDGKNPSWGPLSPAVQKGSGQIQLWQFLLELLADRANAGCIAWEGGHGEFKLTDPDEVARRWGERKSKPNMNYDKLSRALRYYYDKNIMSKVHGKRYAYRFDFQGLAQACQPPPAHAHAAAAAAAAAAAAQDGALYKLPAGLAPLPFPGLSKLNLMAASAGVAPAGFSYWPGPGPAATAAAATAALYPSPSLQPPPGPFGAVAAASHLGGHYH
Particulars: protein: recombinant; tags: N-terminal GST; dsDNA, one strand shown. The essentials: (§1)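 Binding signal is each hexamer's read frequency for a factor divided by its frequency in the tag-only sample. The factors were GST-fused human transcription factors from yeast, captured on glutathione beads, DNA-barcoded and pooled with that sample. Pools were incubated with 200 nmole of a random double-stranded 16-mer DNA library in Tris/NaCl/DTT/glycerol buffer at room temperature for 30 min, then washed, crosslinked with 0.1% formaldehyde, proximity-ligated with BsaI/T4 ligase (1 h, 37 °C), PCR-amplified and sequenced on an Illumina NextSeq500.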

The target of assay [2] is ETV5 (Homo sapiens, UniProt P41161 1-510). The note with it: protein: recombinant; tags: N-terminal GST; dsDNA, one strand shown. The essentials: as §1
Assay [3] deals with HSF1 (Homo sapiens, UniProt Q00613 1-529). The note with it: protein: recombinant; tags: N-terminal GST; chain copies: 3; dsDNA, one strand shown. The essentials:
as §1

The target in assay [4] is T2, SPIC (Homo sapiens, UniProt Q8N5J4 1-248).
T2 sequence: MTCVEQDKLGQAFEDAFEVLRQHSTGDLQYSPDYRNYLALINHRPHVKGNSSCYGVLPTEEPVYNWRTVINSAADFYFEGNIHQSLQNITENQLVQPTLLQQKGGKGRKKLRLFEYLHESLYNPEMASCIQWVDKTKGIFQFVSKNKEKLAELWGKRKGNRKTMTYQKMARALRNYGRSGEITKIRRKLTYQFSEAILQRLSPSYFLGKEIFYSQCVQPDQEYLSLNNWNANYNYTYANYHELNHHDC
The note with it: protein: recombinant; tags: N-terminal GST; dsDNA, one strand shown. The essentials: as §1

For assay [5], the target named is ELF4 (Homo sapiens, UniProt Q99607 1-663). The note with it: protein: recombinant; tags: N-terminal GST; dsDNA, one strand shown. The essentials:
as §1

Assay [6] has as its target T3, ELK4 (Homo sapiens, UniProt P28324-2 1-405).
T3 sequence: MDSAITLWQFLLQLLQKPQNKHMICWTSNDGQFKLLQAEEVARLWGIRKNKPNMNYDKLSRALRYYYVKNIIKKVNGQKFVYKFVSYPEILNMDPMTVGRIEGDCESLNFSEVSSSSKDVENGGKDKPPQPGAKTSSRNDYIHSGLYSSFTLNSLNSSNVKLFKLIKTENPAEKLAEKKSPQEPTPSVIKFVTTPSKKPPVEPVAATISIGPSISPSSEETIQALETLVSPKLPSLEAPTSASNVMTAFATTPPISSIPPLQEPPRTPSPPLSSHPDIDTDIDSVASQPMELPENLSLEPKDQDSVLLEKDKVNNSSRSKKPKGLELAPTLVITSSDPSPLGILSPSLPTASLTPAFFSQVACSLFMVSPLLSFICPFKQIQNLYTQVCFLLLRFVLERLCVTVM
The note with it: protein: recombinant; tags: N-terminal GST; dsDNA, one strand shown. The essentials: as §1

In assay [7] the target is T4, ETV2 (Homo sapiens, UniProt O00321 1-342).
T4 sequence: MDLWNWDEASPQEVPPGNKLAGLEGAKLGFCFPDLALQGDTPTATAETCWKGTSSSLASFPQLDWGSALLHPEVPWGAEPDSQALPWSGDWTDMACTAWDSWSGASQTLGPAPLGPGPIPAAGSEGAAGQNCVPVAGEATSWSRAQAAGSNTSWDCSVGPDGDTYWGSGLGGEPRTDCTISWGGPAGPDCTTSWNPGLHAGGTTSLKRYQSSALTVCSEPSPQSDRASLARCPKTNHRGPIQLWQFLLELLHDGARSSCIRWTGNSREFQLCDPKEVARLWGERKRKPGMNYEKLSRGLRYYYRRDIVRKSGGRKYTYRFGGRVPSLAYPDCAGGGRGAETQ
Particulars: protein: recombinant; tags: N-terminal GST; dsDNA, one strand shown. The essentials: as §1

Assay [8] addresses T5, ELF3 (Homo sapiens, UniProt P78545 1-371).
T5 sequence: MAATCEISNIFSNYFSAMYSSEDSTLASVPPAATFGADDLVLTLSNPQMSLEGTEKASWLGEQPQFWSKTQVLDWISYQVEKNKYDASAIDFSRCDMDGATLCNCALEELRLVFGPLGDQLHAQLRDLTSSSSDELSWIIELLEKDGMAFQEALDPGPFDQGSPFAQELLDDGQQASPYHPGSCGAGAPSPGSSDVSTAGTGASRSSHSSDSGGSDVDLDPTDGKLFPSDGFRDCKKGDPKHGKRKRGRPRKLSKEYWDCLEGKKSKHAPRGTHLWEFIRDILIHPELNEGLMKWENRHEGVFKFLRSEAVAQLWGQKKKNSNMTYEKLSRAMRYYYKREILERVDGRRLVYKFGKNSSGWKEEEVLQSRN
Particulars: protein: recombinant; tags: N-terminal GST; dsDNA, one strand shown. The essentials: as §1

In assay [9] the target is CRX (Homo sapiens, UniProt O43186 1-299). The note with it: protein: recombinant; tags: N-terminal GST; dsDNA, one strand shown. The essentials: as §1
Assay [10] has as its target ETV1 (Homo sapiens, UniProt P50549 1-477). The note with it: protein: recombinant; tags: N-terminal GST; dsDNA, one strand shown. The essentials: as §1
Assay [11] has as its target T6, ERF (Homo sapiens, UniProt P50548 1-548).
T6 sequence: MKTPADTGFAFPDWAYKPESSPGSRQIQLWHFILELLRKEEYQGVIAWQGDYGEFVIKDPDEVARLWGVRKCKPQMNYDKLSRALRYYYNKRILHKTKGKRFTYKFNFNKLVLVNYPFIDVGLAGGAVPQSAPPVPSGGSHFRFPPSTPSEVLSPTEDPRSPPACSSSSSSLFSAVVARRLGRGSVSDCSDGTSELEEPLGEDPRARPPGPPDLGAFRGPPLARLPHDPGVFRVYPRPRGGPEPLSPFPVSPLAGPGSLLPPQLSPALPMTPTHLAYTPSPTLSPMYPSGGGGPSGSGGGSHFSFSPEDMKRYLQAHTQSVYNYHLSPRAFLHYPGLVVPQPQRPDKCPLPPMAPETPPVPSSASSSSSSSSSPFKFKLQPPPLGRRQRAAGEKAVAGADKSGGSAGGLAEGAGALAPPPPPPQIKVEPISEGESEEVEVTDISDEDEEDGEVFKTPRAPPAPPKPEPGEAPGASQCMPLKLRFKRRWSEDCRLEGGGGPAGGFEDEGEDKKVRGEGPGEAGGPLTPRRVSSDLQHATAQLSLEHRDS
The note with it: protein: recombinant; tags: N-terminal GST; dsDNA, one strand shown. The essentials:
as §1

Assay [12] has as its target T7, ETV3L (Homo sapiens, UniProt Q6ZN32 1-361).
T7 sequence: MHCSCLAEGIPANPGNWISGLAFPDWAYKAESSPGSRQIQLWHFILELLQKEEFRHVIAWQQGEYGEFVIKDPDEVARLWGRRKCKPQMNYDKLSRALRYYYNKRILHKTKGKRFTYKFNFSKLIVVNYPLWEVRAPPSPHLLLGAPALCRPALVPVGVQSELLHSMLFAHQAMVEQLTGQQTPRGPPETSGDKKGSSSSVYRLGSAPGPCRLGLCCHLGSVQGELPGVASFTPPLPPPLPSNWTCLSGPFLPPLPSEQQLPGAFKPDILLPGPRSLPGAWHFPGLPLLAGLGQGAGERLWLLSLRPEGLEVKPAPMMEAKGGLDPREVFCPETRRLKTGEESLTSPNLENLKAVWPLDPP
The note with it: protein: recombinant; tags: N-terminal GST; dsDNA, one strand shown. The essentials: as §1

In assay [13] the target is T8, ETS2 (Homo sapiens, UniProt P15036 1-469).
T8 sequence: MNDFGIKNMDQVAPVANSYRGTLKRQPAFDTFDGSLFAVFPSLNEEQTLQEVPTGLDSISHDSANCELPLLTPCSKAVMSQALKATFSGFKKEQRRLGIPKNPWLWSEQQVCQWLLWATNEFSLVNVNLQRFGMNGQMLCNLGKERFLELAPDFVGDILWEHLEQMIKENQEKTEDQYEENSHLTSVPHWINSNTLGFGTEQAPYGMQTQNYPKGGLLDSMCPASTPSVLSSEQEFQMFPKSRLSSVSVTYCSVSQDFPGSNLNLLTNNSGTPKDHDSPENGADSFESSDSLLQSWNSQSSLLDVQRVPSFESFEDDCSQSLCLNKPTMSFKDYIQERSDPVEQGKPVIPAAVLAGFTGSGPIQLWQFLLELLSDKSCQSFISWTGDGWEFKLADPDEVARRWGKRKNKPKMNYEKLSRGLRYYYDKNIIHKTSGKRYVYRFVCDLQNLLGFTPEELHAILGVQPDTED
The note with it: protein: recombinant; tags: N-terminal GST; dsDNA, one strand shown. The essentials: as §1

In assay [14] the target is T9, SPDEF (Homo sapiens, UniProt O95238 1-335).
T9 sequence: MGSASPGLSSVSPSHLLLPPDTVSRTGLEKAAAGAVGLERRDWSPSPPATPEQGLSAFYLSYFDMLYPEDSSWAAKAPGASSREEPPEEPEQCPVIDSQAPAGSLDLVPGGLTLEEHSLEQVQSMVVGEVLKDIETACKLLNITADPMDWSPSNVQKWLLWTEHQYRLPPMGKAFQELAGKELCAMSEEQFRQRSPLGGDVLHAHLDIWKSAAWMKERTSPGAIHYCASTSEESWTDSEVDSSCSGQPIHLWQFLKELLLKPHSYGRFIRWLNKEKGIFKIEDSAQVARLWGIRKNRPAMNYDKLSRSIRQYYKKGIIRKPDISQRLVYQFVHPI
The note with it: protein: recombinant; tags: N-terminal GST; dsDNA, one strand shown. The essentials: as §1

In assay [15] the target is T10, ETV7 (Homo sapiens, UniProt Q9Y603 1-341).
T10 sequence: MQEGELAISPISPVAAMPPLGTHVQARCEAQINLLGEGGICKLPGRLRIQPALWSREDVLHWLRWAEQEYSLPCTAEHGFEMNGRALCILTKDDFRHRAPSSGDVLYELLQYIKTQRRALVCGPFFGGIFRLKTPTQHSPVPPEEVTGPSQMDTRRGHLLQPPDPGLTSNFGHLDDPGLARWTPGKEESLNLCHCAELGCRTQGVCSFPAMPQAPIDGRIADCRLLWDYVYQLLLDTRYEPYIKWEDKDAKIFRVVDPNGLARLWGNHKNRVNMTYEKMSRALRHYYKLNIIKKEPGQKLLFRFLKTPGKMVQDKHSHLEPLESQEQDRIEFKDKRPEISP
The note with it: protein: recombinant; tags: N-terminal GST; dsDNA, one strand shown. The essentials:
as §1

Assay [16] concerns the target T11, ELF5 (Homo sapiens, UniProt Q9UKW6-2 1-255).
T11 sequence: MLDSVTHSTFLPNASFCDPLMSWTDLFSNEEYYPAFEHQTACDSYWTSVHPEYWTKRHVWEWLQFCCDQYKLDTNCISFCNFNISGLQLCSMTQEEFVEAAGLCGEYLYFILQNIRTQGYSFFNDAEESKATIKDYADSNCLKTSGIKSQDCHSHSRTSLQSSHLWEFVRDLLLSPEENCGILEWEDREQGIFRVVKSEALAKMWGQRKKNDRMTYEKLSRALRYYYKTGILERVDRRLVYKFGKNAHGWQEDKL
Particulars: protein: recombinant; tags: N-terminal GST; dsDNA, one strand shown. The essentials: as §1

Assay [17] has as its target T12, ETV3 (Homo sapiens, UniProt P41162-2 1-143).
T12 sequence: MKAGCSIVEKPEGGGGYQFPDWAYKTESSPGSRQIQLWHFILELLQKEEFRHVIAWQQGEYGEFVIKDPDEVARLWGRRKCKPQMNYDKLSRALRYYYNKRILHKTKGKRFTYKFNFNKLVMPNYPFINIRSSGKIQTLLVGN
The note with it: protein: recombinant; tags: N-terminal GST; dsDNA, one strand shown. The essentials: as §1

The target of assay [18] is ETV6 (Homo sapiens, UniProt P41212 1-452). The note with it: protein: recombinant; tags: N-terminal GST; dsDNA, one strand shown. The essentials:
as §1

Chain of ETV6 (P41212 whole entry): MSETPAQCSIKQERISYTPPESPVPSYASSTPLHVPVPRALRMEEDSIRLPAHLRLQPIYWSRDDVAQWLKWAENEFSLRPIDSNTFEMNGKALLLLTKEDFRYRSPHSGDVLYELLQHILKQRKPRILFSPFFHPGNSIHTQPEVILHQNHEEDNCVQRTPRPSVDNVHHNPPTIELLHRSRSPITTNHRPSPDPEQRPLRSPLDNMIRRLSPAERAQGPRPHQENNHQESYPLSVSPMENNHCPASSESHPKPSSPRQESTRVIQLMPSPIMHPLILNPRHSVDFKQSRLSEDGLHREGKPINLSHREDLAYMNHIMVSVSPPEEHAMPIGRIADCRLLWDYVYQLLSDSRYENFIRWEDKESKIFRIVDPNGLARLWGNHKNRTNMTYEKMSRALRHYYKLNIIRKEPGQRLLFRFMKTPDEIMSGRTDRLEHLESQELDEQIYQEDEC
Chain of ETV1 (P50549 whole entry): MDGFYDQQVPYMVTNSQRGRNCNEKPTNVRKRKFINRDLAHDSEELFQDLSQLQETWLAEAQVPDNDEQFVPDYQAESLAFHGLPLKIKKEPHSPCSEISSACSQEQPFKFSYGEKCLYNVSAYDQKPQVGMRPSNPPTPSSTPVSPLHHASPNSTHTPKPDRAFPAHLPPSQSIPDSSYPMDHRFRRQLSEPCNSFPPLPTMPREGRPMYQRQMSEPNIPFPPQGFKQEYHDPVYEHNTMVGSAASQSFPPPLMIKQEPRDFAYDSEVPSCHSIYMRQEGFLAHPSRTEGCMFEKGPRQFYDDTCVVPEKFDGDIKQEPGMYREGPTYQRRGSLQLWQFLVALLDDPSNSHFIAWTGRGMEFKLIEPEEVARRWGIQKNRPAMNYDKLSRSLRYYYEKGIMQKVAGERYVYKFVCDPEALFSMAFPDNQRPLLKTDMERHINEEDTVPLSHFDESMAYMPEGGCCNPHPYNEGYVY
Chain of ETV5 (P41161 whole entry): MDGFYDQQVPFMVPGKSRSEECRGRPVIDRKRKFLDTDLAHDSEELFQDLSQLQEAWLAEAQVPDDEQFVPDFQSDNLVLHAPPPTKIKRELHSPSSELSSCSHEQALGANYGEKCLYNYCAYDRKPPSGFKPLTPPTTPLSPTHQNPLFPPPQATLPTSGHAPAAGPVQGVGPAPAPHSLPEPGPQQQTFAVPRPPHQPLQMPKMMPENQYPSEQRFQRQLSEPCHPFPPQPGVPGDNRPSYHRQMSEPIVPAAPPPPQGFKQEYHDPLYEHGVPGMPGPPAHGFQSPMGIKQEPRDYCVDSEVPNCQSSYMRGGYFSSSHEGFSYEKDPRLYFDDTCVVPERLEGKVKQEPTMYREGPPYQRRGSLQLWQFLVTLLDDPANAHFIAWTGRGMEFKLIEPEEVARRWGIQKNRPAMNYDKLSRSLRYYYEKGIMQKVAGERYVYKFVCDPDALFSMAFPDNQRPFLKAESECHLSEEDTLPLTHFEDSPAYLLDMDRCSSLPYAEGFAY
Chain of CRX (O43186 whole entry): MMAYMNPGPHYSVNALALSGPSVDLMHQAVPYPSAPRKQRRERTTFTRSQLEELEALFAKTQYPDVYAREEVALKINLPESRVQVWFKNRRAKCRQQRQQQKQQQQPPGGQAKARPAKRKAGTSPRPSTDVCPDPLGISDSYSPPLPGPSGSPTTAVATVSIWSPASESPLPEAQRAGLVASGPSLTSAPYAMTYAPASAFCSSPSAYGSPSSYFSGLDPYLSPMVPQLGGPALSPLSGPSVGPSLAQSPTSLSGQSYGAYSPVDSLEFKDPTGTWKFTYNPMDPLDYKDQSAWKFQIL
Chain of ELF4 (Q99607 whole entry): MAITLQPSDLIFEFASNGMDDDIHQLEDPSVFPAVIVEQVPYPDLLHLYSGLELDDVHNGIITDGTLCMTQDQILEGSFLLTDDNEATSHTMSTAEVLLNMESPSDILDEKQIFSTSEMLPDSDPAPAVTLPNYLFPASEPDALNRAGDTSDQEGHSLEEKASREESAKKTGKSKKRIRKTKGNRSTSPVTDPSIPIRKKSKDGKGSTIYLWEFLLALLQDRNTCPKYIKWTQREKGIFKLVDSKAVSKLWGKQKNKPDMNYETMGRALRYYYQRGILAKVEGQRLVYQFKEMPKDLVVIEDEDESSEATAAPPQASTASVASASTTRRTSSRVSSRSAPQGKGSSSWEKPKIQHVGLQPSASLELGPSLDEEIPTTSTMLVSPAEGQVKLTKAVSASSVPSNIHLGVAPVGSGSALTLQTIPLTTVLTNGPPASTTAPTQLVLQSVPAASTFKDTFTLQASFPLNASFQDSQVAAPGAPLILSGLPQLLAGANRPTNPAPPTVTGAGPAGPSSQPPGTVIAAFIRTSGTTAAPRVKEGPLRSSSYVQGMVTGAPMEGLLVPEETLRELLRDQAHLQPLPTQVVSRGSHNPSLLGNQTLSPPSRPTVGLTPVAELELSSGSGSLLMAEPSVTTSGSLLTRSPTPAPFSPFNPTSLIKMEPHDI
Chain of HSF1 (Q00613 whole entry): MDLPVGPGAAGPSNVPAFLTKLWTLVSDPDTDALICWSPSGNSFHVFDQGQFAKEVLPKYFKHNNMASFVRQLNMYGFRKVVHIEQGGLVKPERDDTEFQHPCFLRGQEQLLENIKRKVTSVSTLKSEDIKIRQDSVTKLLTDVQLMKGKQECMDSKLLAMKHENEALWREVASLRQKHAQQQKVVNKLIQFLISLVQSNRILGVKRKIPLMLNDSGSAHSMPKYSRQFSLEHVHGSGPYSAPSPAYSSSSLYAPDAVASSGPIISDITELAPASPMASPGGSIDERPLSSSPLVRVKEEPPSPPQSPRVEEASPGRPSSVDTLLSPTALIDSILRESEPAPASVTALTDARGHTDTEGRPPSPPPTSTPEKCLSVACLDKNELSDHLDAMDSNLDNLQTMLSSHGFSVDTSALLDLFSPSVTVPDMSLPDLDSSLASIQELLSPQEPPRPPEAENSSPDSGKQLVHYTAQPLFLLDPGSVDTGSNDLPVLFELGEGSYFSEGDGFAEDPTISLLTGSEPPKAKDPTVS

Consider GCTTAC, for which the binding signal in assay [1] was 1.15 fold enrichment (6-mer frequency, TF over GST control); in [2], 1.12 fold enrichment (6-mer frequency, TF over GST control); in [3], 1.44 fold enrichment (6-mer frequency, TF over GST control); in assay [4], 1.21 fold enrichment (6-mer frequency, TF over GST control); in assay [5], 1.1 fold enrichment (6-mer frequency, TF over GST control); in assay [6] it was 1.1 fold enrichment (6-mer frequency, TF over GST control). Further, the binding signal was 1.22 fold enrichment (6-mer frequency, TF over GST control) in [7]; 1.4 fold enrichment (6-mer frequency, TF over GST control) in [8]; 2.01 fold enrichment (6-mer frequency, TF over GST control) in assay [9]; 1.22 fold enrichment (6-mer frequency, TF over GST control) in [10]; 1.13 fold enrichment (6-mer frequency, TF over GST control) in assay [11]; 1.09 fold enrichment (6-mer frequency, TF over GST control) in [12]. The binding signal is 1.09 fold enrichment (6-mer frequency, TF over GST control) in assay [13]; 1.23 fold enrichment (6-mer frequency, TF over GST control) in assay [14]; 1.03 fold enrichment (6-mer frequency, TF over GST control) in [15]; 1.14 fold enrichment (6-mer frequency, TF over GST control) in [16]; 1.23 fold enrichment (6-mer frequency, TF over GST control) in [17]; 1.03 fold enrichment (6-mer frequency, TF over GST control) in assay [18].

Values taken from PMC7862700, “An all-to-all approach to the identification of sequence-specific readers for epigenetic DNA modifications on cytosine”.
